Experimental data taken from the supplement of paper PMC13172266.
Structures can show the parent of a compound that is named as a salt.

Tested on: U2932 parental
Experiment: cell proliferation relative to vehicle (% of vehicle); higher = less growth inhibition
Settings: 50 nM; 72 h
Summary of the method: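 Growth medium with 10% FBS at 37°C and 5% CO2 was used to culture U2932, an ABC-DLBCL line, in parental form and as two clones rendered resistant to an ETS-targeting agent by repeated exposure over almost a year. These cells received compounds from a 348-member targeted inhibitor library at 500 nM or 50 nM for 72 h, followed by 4 h of MTT, a 25% SDS stop and an absorbance read on a Cytation 3. The percentage of proliferating cells is reported relative to DMSO vehicle.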

Point of comparison: `CCCCOc1c(C(=O)c2c(F)cc(C)cc2F)c[nH]c2nncc1-2`, cell proliferation 89.3. Against it:
- CCCCCOC(=O)Nc1nc(=O)n([C@@H]2O[C@H](C)[C@@H](O)[C@H]2O)cc1F [Capecitabine] — higher, 99.9
- C[C@H](Nc1ncnc2nc[nH]c12)c1cc2cccc(Cl)c2c(=O)n1-c1ccccc1 — higher, 106
- Cc1cc(Nc2cc(N3CCN(C)CC3)nc(/C=C/c3ccccc3)n2)n[nH]1 [ENMD-2076 L-(+)-Tartaric acid] — higher, 99
- Cn1cc(CNCC2CCN(c3ncc(C(=O)NO)cn3)CC2)c2ccccc21 — lower, 4.68
- Cc1ccc(C(=O)N(CCCN)[C@@H](c2nc3cc(Cl)ccc3c(=O)n2Cc2ccccc2)C(C)C)cc1 — lower, 9.61
- NCC(=O)Nc1ccc(-n2nc(C(F)(F)F)cc2-c2ccc3c(ccc4ccccc43)c2)cc1 — higher, 96.2
- CC[C@@]1(O)C(=O)OCc2c1cc1n(c2=O)Cc2cc3c(CN(C)C)c(O)ccc3nc2-1 [Topotecan HCl] — lower, 11.1
- COc1ccc(S(=O)(=O)N(CCO)c2ccccc2CN(C)C/C=C/c2ccc(Cl)cc2)cc1 [KN-93 Phosphate] — higher, 102
- CC[C@@H]1C(=O)N(C)c2cnc(Nc3ccc(C(=O)NC4CCN(C)CC4)cc3OC)nc2N1C1CCCC1 — lower, 14.8
- CC(C)(C)c1nc(-c2cccc(NS(=O)(=O)c3c(F)cccc3F)c2F)c(-c2ccnc(N)n2)s1 — higher, 101
- CC(C)CCN1c2nc(Nc3cc(F)c(O)c(F)c3)ncc2N(C)C(=O)C1C (centres undefined) — higher, 105
- CN1C(=O)C(Cc2c[nH]c3ccccc23)NC1=S (centres undefined) [Necrostatin-1] — higher, 95
- CN(CCOc1ccc(CC2SC(=O)NC2=O)cc1)c1ccccn1 (centres undefined) [Rosiglitazone] — higher, 94
- CC(C)C[C@H](NC(=O)[C@H](CCc1ccccc1)NC(=O)CN1CCOCC1)C(=O)N[C@@H](Cc1ccccc1)C(=O)N[C@@H](CC(C)C)C(=O)[C@@]1(C)CO1 [Carfilzomib (PR-171)] — lower, -1.34
- Cn1cc(-c2ccc3c(c2)CCN3C(=O)Cc2cccc(C(F)(F)F)c2)c2c(N)ncnc21 — higher, 101
- Cc1cc(C(C)Nc2ccccc2)c2nc(N3CCOCC3)cc(=O)n2c1 (centres undefined) — higher, 102
- Oc1nc(-c2ccc(C(F)(F)F)cc2)nc2c1CSCC2 — higher, 99.3
- Cn1cnc([N+](=O)[O-])c1Sc1ncnc2[nH]cnc12 [Azathioprine] — higher, 97.5
- Cn1cncc1[C@@](N)(c1ccc(Cl)cc1)c1ccc2c(c1)c(-c1cccc(Cl)c1)cc(=O)n2C [Tipifarnib] — lower, 62.7
- CO[C@@H](C(=O)N1Cc2[nH]nc(NC(=O)c3ccc(N4CCN(C)CC4)cc3)c2C1)c1ccccc1 — lower, 71.8
- CC(C)(C)c1cc(NC(=O)Nc2ccc(-c3cn4c(n3)sc3cc(OCCN5CCOCC5)ccc34)cc2)no1 [Quizartinib (AC220)] — higher, 101
- O=C(NCCCNc1nc(Nc2cccc(NC(=O)N3CCCC3)c2)ncc1I)c1cccs1 — higher, 97.2
- N#C/C(=C(/N)Sc1ccc(N)cc1)c1ccccc1C(F)(F)F — higher, 104
- Oc1ccc(-c2nc(-c3ccc(F)cc3)c(-c3ccncc3)[nH]2)cc1 — higher, 102
- COc1ccc(F)c(F)c1C(=O)c1cnc(NC2CCN(S(C)(=O)=O)CC2)nc1N — higher, 90.5
- Cc1nc(-c2ccc(OCC(C)C)c(C#N)c2)sc1C(=O)O [Febuxostat] — higher, 102
- COc1cccc(-c2cc(F)ccc2C2Cc3nc(N)nc(C)c3C(=O)N2)n1 (centres undefined) — lower, 7.13
- CC(C)C(=O)Nc1ccc([N+](=O)[O-])c(C(F)(F)F)c1 [Flutamide] — the same, 89.3
- CN(C)CCOc1ccc(-c2nc(-c3ccncc3)c(-c3ccc4c(c3)CC/C4=N\O)[nH]2)cc1 — higher, 93.3
- Nc1nc(F)nc2c1ncn2[C@@H]1O[C@H](COP(=O)(O)O)[C@@H](O)[C@@H]1O [Fludarabine Phosphate] — higher, 102
- COc1ccc(C2=N[C@@H](c3ccc(Cl)cc3)[C@@H](c3ccc(Cl)cc3)N2C(=O)N2CCNC(=O)C2)c(OC(C)C)c1 [Nutlin-3a] — higher, 104
- CCS(=O)(=O)N1CC(CC#N)(n2cc(-c3ncnc4[nH]ccc34)cn2)C1 — higher, 104
- CCc1nc(-c2cccc(C)c2)c(-c2ccnc(NC(=O)c3ccccc3)c2)s1 — higher, 104
- CNCc1ccc(-c2[nH]c3cc(F)cc4c3c2CCNC4=O)cc1 — higher, 96.6
- CC[C@H](NC(=O)[C@H](C)NC)C(=O)N1C[C@@H](O)C[C@H]1Cc1c(-c2[nH]c3cc(F)ccc3c2C[C@@H]2C[C@H](O)CN2C(=O)[C@H](CC)NC(=O)[C@H](C)NC)[nH]c2cc(F)ccc12 [Birinapant] — higher, 103
- O=C(/C=C/c1ccc(CN(CCO)CCc2c[nH]c3ccccc23)cc1)NO [LAQ824 (Dacinostat)] — lower, 33.6
- COc1ccc(-n2c(SCCCN3C(=O)c4cccc5cccc(c45)C3=O)nnc2-c2ccncc2)cc1 — higher, 94.3
- CO[C@H]1C[C@@H]2CC[C@@H](C)[C@@](O)(O2)C(=O)C(=O)N2CCCC[C@H]2C(=O)O[C@H]([C@H](C)C[C@@H]2CC[C@@H](O)[C@H](OC)C2)CC(=O)[C@H](C)/C=C(\C)[C@@H](O)[C@@H](OC)C(=O)[C@H](C)C[C@H](C)/C=C/C=C/C=C/1C [Rapamycin (Sirolimus)] — lower, 58.2
